Common to all, as to conditions: mRNA level, 48 h; actives raise or lower the signal
Read-out in test [1]: JUN Transcription Factor, JUN (gene 3725)
Put plainly: LTEA_HepaRG_JUN: Life Technologies and Expression Analysis (LTEA) Assay for JUN Transcription Factor using HepaRG (AID 2283513). The method in brief:
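mRNA measured by TaqMan qRT-PCR after 48 h chemical exposure of HepaRG cultures; normalization to three housekeeping genes. Duplicate eight-point half-log curves from 100 uM in 0.5% DMSO; gain or loss fitted against DMSO baseline.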

Read-out in test [2]: Lipase C (LIPC), LIPC (gene 3990)
As to the kind of experiment: LTEA_HepaRG_LIPC: Life Technologies and Expression Analysis (LTEA) Assay for Lipase C (LIPC) using HepaRG (AID 2283514). The procedure, abridged: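 In this multiplexed gene-expression screen, human HepaRG cultures received test chemicals for 48 h across eight concentrations with 100 uM highest, in duplicate. Values reflect LIPC mRNA induction or suppression versus DMSO vehicle, from normalized qRT-PCR.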

Read-out in test [3]: Lipoprotein lipase (LPL), LPL (gene 4023)
As to the kind of experiment: LTEA_HepaRG_LPL: Life Technologies and Expression Analysis (LTEA) Assay for Lipoprotein lipase (LPL) using HepaRG (AID 2283515). The method in brief:
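Concentration-response testing used half-log steps from 100 uM in 0.5% DMSO on human HepaRG cells, 48 h, duplicate wells. Phenobarbital 1 mM served as induction control; LPL mRNA was normalized to ACTB, GAPDH, POLR2A.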

Read-out in test [4]: MicroRNA 122 (MIR122), gene 406906
Put plainly: LTEA_HepaRG_MIR122: Life Technologies and Expression Analysis (LTEA) Assay for MicroRNA 122 (MIR122) using HepaRG (AID 2283516). Note: the transcript read is the microRNA miR-122. The procedure, abridged:
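Expression measured by microfluidic qRT-PCR with three housekeeping genes for normalisation, after 48 h treatment of HepaRG cultures. Eight concentrations (top 100 uM, half-log steps, 0.5% DMSO vehicle) in duplicate; gain or loss fitted relative to vehicle.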

Read-out in test [5]: matrix metalloproteinase-10 (MMP10), MMP10 (gene 4319)
As to the kind of experiment: LTEA_HepaRG_MMP10: Life Technologies and Expression Analysis (LTEA) Assay for matrix metalloproteinase-10 (MMP10) using HepaRG (AID 2283517). The procedure, abridged:
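In differentiated HepaRG cultures kept in 0.5% DMSO, test chemicals act for 48 h over an eight-point range with a top dose of 100 uM. Expression is then quantified by TaqMan RT-PCR against ACTB, GAPDH and POLR2A.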

Read-out in the next test: MYC, MYC (gene 4609)
As to the kind of experiment: LTEA_HepaRG_MYC: Life Technologies and Expression Analysis (LTEA) Assay for MYC using HepaRG (AID 2283518). The method in brief: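 MYC transcript changes, up or down relative to 0.5% DMSO, from TaqMan qRT-PCR normalized to three housekeeping genes. Human HepaRG cultures received chemicals for 48 h at eight half-log concentrations up to 100 uM, in duplicate.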

Read-out in test [6]: matrix metalloproteinase-3 (MMP3), MMP3 (gene 4314)
Put plainly: LTEA_HepaRG_MMP3: Life Technologies and Expression Analysis (LTEA) Assay for matrix metalloproteinase-3 (MMP3) using HepaRG (AID 2283519). The method in brief: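 Human liver HepaRG cultures received chemicals (top concentration 100 uM, 0.5% DMSO) for 48 h in duplicate. MMP3 mRNA induction or loss was then assessed via TaqMan qRT-PCR with housekeeping-gene normalisation.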

Read-out in test [7]: Paternally Expressed 10 (PEG10), PEG10 (gene 23089)
Put plainly: LTEA_HepaRG_PEG10: Life Technologies and Expression Analysis (LTEA) Assay for Paternally Expressed 10 (PEG10) using HepaRG (AID 2283520).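 For AC50: PEG10 transcript by qRT-PCR normalised to ACTB GAPDH and POLR2A.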 The procedure, abridged: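 PEG10 transcript measured by Fluidigm qRT-PCR, normalized to three housekeeping genes, in HepaRG cells treated 48 h (highest 100 uM, half-log steps, 0.5% DMSO vehicle). Cells plated 48 h before switching to serum-free induction medium.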

Read-out in test [8]: Nuclear factor NF-kappa-B p105 subunit (Homo sapiens) (UniProt P19838)
As to the kind of experiment: LTEA_HepaRG_NFKB1: Life Technologies and Expression Analysis (LTEA) Assay for Nuclear Factor Kappa B Subunit 1 (NFKB1) using HepaRG (AID 2283521).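 For outcome: TaqMan qRT-PCR transcript normalised to ACTB GAPDH and POLR2A housekeeping genes.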 The method in brief: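 Differentiated human HepaRG cells in serum-free induction medium with 0.5% DMSO were exposed for 48 h to eight half-log concentrations, top 100 uM, in duplicate. NFKB1 mRNA measured by Fluidigm TaqMan qRT-PCR, normalised to ACTB, GAPDH and POLR2A; bidirectional fit versus DMSO.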

Read-out in test [9]: Protein phosphatase 2A (PPP2R4), PTPA (gene 5524)
As to the kind of experiment: LTEA_HepaRG_PPP2R4: Life Technologies and Expression Analysis (LTEA) Assay for Protein phosphatase 2A (PPP2R4) using HepaRG (AID 2283522). The method in brief: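 Expression was quantified by Fluidigm qRT-PCR normalised to three housekeeping genes after 48 h treatment. Human HepaRG cells received an 8-point series from 100 µM downward by half-logs, in duplicate with 0.5% DMSO vehicle and 1 mM phenobarbital as induction control.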

Read-out in test [10]: Phosphatase and tensin (PTEN), PTEN (gene 5728)
Put plainly: LTEA_HepaRG_PTEN: Life Technologies and Expression Analysis (LTEA) Assay for Phosphatase and tensin (PTEN) using HepaRG (AID 2283523). The procedure, abridged:
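Expression of PTEN is quantified in the human liver line HepaRG following two days of dosing (top concentration 100 uM, half-log dilutions, 0.5% DMSO). Values derive from bidirectional curve fitting relative to DMSO controls.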

Read-out in test [11]: solute carrier (SLC22A1), SLC22A1 (gene 6580)
Put plainly: LTEA_HepaRG_SLC22A1: Life Technologies and Expression Analysis (LTEA) Assay for solute carrier (SLC22A1) using HepaRG (AID 2283524).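 For AC50: TaqMan qRT-PCR normalized to ACTB GAPDH and POLR2A housekeeping genes.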 The procedure, abridged:
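Transcript induction or suppression of SLC22A1 in human HepaRG cultures is scored after 48 h chemical treatment, with DMSO (0.5%) as baseline for bidirectional fitting. Concentrations span eight half-log points topping at 100 uM.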

Read-out in test [12]: Pyruvate Dehydrogenase Kinase 4 (PDK4), PDK4 (gene 5166)
As to the kind of experiment: LTEA_HepaRG_PDK4: Life Technologies and Expression Analysis (LTEA) Assay for Pyruvate Dehydrogenase Kinase 4 (PDK4) using HepaRG (AID 2283525). The method in brief:
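Eight-point, half-log concentration series (max 100 uM, 0.5% DMSO) applied to differentiated HepaRG cells for 48 h in duplicate. Endpoint: PDK4 mRNA induction or repression by qRT-PCR against DMSO baseline.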

Read-out in test [13]: NAD(P)H dehydrogenase [quinone] 1 (NQO1), NQO1 (gene 1728)
Put plainly: LTEA_HepaRG_NQO1: Life Technologies and Expression Analysis (LTEA) Assay for NAD(P)H dehydrogenase [quinone] 1 (NQO1) using HepaRG (AID 2283526). The method in brief: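 NQO1 transcript induction or loss measured by TaqMan qRT-PCR, referenced to three housekeeping genes and fitted bidirectionally against 0.5% DMSO. HepaRG cultures exposed 48 h, duplicate, eight-point half-log series, top 100 uM.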

Read-out in test [14]: Nuclear factor erythroid 2-related factor 2 (Homo sapiens) (UniProt Q16236)
Put plainly: LTEA_HepaRG_NFE2L2: Life Technologies and Expression Analysis (LTEA) Assay for Nuclear factor erythroid 2-related factor 2 (NFE2L2) Transcription Factor using HepaRG (AID 2283527).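 Note: TaqMan qRT-PCR transcript level normalised to ACTB GAPDH and POLR2A housekeeping genes.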 The procedure, abridged:
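Human liver HepaRG line treated in duplicate for 48 h with an eight-point series topping at 100 uM. Gene expression of NFE2L2 by qRT-PCR, bidirectionally fitted against the vehicle control.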

Read-out in test [15]: succinate dehydrogenase complex iron sulfur subunit B (SDHB), SDHB (gene 6390)
As to the kind of experiment: LTEA_HepaRG_SDHB: Life Technologies and Expression Analysis (LTEA) Assay for succinate dehydrogenase complex iron sulfur subunit B (SDHB) using HepaRG (AID 2283528). The method in brief: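 HepaRG cells (~100,000/well, plated 48 h) exposed in duplicate for 48 h in serum-free induction medium to 8-point half-log series from 100 uM in 0.5% DMSO; mRNA by qRT-PCR normalised to ACTB, GAPDH, POLR2A; bidirectional fit versus DMSO.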

Read-out in test [16]: Signal transducer and activator of transcription 3 (Homo sapiens) (UniProt P40763)
As to the kind of experiment: LTEA_HepaRG_STAT3: Life Technologies and Expression Analysis (LTEA) Assay for Signal transducer and activator of transcription (STAT3) using HepaRG (AID 2283529). The procedure, abridged: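 In this transcriptional endpoint, HepaRG cultures receive test chemicals at up to 100 uM for 48 h, tested in duplicate. STAT3 mRNA is normalized to ACTB, GAPDH and POLR2A.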

Read-out in test [17]: solute carrier (SLCO1B1), SLCO1B1 (gene 10599)
As to the kind of experiment: LTEA_HepaRG_SLCO1B1: Life Technologies and Expression Analysis (LTEA) Assay for solute carrier (SLCO1B1) using HepaRG (AID 2283530). The method in brief:
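SLCO1B1 transcript levels were quantified by TaqMan qRT-PCR using three housekeeping genes for normalization. This followed 48 h chemical exposure (100 uM top, half-log, 8 points, 0.5% DMSO) of HepaRG liver cells, with gain or loss fitted relative to DMSO.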

Read-out in test [18]: sulfotransferase 2A1 (SULT2A1), SULT2A1 (gene 6822)
As to the kind of experiment: LTEA_HepaRG_SULT2A1: Life Technologies and Expression Analysis (LTEA) Assay for sulfotransferase 2A1 (SULT2A1) using HepaRG (AID 2283531). The method in brief: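 Expression change of SULT2A1, by qRT-PCR with three housekeeping-gene normalization, was scored bidirectionally versus DMSO. Cells: differentiated HepaRG, dosed in duplicate for 48 h across 8 points, highest 100 µM, half-log dilution, 0.5% DMSO.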

Read-out in test [19]: Transforming Growth Factor (TGFA), TGFA (gene 7039)
As to the kind of experiment: LTEA_HepaRG_TGFA: Life Technologies and Expression Analysis (LTEA) Assay for Transforming Growth Factor (TGFA) using HepaRG (AID 2283532). The method in brief:
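Gene expression of TGFA was quantified by qRT-PCR after human HepaRG cells were treated for 48 h with test chemicals (eight concentrations, highest 100 uM, 0.5% DMSO). Activity in either direction was fitted relative to DMSO.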

Calls of active or inactive are those of the source. Rule for the calls: active = hit-call score of the fitted dose curve at least 0.9, where 1 is the maximum; inactive = score below 0.9.

Nuclear factor erythroid 2-related factor 2 (Homo sapiens), sequence (Q16236 whole entry, looked up): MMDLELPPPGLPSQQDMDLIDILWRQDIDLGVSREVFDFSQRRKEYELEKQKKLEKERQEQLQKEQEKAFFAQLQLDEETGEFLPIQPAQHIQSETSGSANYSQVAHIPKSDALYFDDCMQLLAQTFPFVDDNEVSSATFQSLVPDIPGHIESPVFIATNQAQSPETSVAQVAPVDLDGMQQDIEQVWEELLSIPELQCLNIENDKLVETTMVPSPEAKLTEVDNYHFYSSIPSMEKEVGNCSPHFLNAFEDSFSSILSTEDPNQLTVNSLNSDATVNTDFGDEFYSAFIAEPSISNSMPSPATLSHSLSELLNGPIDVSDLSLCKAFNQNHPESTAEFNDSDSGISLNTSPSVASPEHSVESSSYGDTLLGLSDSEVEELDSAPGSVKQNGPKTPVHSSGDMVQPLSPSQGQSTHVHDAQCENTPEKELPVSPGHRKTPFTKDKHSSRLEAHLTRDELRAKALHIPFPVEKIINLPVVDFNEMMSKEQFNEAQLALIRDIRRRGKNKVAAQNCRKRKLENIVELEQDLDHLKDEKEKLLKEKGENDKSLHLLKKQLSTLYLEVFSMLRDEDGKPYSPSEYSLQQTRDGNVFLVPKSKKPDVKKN
Signal transducer and activator of transcription 3 (Homo sapiens), sequence (P40763 whole entry, looked up): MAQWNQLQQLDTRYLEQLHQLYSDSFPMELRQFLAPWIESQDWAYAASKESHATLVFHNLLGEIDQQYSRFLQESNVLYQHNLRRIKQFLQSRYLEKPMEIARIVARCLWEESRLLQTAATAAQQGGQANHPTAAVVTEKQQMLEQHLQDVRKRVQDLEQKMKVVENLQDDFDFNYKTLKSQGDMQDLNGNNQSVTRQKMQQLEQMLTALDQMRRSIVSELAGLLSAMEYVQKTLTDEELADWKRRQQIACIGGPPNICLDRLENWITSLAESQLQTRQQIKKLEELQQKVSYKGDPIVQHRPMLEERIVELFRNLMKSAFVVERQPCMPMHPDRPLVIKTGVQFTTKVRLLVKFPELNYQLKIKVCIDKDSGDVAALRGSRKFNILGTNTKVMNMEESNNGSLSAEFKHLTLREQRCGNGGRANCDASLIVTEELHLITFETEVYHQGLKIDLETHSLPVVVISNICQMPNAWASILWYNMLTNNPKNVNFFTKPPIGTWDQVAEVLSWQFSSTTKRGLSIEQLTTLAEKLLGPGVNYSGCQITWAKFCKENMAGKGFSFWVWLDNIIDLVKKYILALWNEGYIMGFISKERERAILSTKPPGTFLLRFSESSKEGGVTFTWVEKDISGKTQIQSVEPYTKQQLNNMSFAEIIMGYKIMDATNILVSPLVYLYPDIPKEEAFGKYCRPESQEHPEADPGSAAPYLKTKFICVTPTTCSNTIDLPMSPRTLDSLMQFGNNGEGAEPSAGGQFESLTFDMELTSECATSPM
Nuclear factor NF-kappa-B p105 subunit (Homo sapiens), sequence (P19838 whole entry, looked up): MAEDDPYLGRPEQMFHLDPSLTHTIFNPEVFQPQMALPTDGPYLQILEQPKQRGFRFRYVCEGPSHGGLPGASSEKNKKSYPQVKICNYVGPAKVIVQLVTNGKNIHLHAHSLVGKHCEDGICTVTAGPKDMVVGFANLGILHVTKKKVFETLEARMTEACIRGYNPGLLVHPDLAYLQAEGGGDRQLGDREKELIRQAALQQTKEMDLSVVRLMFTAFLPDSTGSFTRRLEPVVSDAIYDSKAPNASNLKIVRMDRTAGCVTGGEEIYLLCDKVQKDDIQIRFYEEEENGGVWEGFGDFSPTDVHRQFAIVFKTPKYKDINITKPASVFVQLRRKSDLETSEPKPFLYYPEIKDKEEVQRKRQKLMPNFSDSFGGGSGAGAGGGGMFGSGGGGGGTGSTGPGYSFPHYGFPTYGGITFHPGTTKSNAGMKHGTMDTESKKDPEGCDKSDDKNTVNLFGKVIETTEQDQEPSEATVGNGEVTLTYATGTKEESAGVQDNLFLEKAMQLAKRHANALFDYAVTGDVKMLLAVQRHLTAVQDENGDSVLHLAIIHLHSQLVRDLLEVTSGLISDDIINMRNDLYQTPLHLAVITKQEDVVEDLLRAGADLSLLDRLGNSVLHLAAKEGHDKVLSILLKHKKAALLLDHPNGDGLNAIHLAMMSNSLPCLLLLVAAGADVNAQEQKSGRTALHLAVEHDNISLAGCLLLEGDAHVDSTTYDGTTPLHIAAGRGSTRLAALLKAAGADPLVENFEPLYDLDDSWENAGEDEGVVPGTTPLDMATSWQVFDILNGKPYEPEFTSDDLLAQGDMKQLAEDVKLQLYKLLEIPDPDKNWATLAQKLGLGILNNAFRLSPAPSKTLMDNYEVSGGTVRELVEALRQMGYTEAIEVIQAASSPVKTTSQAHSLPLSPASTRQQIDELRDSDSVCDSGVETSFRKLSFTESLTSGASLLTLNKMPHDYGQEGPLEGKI

As to `COc1nn(CSP(=S)(OC)OC)c(=O)s1`, the outcome in [1] is “inactive”; in [2] it was “inactive”; in [3], “inactive”; in test [4] it was “inactive”; in test [5], “inactive”; in the test with MYC, MYC (gene 4609), “inactive”. Moreover, the outcome in test [6], in test [7], in test [8], in test [9], in test [10] and in test [11] was inactive. The compound was classed as inactive in test [12], in [13], in test [14], in [15], in test [16] and in test [17]. The compound was called inactive in [18] and in [19].
For the compound `CCOC1Oc2ccc(OS(C)(=O)=O)cc2C1(C)C` (stereo not given), the compound was classed as inactive in test [1], in test [5], in test [6], in test [9], in test [10] and in test [13]. Also, the result in test [14] was inactive. Further, the AC50 in test [2] was 74 µM (active); in test [3] it was 76.4 µM (active); in test [4] it was 78.7 µM (active); with MYC, MYC (gene 4609), 77.7 µM (active); in [7], 28.4 µM (active); in [8] it was 9.92 µM (active). The AC50 is 71.9 µM (active) in [11]; 85.7 µM (active) in test [12]; 9.92 µM (active) in test [15]; 21.4 µM (active) in test [16]; 73.6 µM (active) in [17]; 83.5 µM (active) in test [18]. Besides, the AC50 in test [19] was 90.8 µM (active).
`C#CCN1C(=O)COc2cc(F)c(N3C(=O)C4=C(CCCC4)C3=O)cc21`: the outcome is “inactive” in test [1]; “inactive” in test [3]; “inactive” in [4]; “inactive” in test [5]; “inactive” with MYC, MYC (gene 4609); “inactive” in [6]. Further, the result in test [8], in test [9], in test [10], in test [11], in test [12] and in [13] was inactive. Further, the compound was called inactive in test [14], in test [15], in [16], in test [17], in [18] and in test [19]. For the same compound, the AC50 in test [2] is 26.3 µM (active); in [7] it was 37.8 µM (active).

The values above are taken from PubChem BioAssay (EPA / NIEHS).
